nsP2pro inh = CHIKV nsP2 protease inhibition, primary qHTS | Q8JUX6 | FRET peptide cleavage, nsP2pro, fluorescence 1 h | Potency, µM (highest dose often 24.9 µM), for the others: at the top dose activity change, negative = inhibition, hits mostly inhibitors | 31,000 tested, 1.1% active | AID 1964107; note: nearly all actives have a fitted effect of over 60% in size
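Recombinant nsP2pro (150 nM) was preincubated with compound 15 min at room temperature in 10 mM Tris-HCl pH 8.0, 0.01% Tween 20. Peptide 2 FRET substrate (2.5 uM) was then added and fluorescence read after 1 h. Seven-point series, up to 25 uM.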
nsP2 cell sec = inhibits CHIKV nsP2 protease in cells. shares compounds with nsP2pro inh. cell-based CHIKV nsP2 protease reporter assay. Potency, µM (top dose mostly 51.1 µM), inactives show top-dose activity change, negative = inhibition, actives largely listed as inhibitors. 450 tested, 10% active; note: nearly all actives have a fitted effect of over 70% in size
Target sequence (Q8JUX6 220-798 limits assumed): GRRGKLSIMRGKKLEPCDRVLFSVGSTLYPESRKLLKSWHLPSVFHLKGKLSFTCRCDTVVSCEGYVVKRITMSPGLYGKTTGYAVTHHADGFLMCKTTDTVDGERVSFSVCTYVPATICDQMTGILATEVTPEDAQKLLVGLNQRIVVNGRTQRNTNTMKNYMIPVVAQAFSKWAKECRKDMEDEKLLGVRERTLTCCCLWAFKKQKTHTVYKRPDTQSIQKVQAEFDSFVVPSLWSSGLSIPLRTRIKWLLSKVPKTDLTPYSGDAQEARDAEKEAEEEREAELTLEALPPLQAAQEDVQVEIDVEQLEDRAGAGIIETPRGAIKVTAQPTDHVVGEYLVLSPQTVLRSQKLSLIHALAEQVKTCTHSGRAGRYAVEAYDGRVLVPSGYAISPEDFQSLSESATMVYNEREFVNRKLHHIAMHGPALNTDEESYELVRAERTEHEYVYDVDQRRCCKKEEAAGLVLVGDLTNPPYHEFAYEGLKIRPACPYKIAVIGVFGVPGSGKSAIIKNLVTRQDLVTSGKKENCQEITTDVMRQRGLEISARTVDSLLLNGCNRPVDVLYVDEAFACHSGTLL
NSP2 full ctr = inhibits full-length CHIKV NSP2 enzyme; shares compounds with nsP2pro inh; Full-length CHIKV NSP2 protease enzymatic counterscreen; Potency, µM (top dose mostly 50.7 µM), inactives show at the top dose activity change, negative = inhibition, most hits filed as inhibitors; 410 tested, 39% active; AID 1964101; note: nearly all actives have a fitted effect of over 65% in size
Furin counterscr = inhibits human furin in a CHIKV nsP2 protease selectivity counterscreen | Recombinant human furin enzymatic counterscreen, fluorogenic substrate | 410 tested, 6% active | shares compounds with nsP2pro inh | Potency, µM (titrated, usually from 50.6 µM), for inactives: at the highest dose activity change, negative = inhibition, hits mostly inhibitors
nsP2 NS23 pep = blocks CHIKV nsP2 protease cleavage of endogenous NS2/3 peptide; shares compounds with nsP2pro inh; Purified CHIKV nsP2 protease, endogenous NS2/3 peptide cleavage; Potency, µM (highest dose often 51 µM), for inactives: at the top dose activity change, negative = inhibition, actives largely listed as inhibitors; 410 tested, 34% active; AID 1964103; note: nearly all actives have a fitted effect of over 55% in size
Papain cs = inhibits papain in a CHIKV nsP2 protease selectivity counterscreen. purified papain protease activity, enzymatic inhibition. AID 1964104. 410 tested, 5% active. Potency, µM (top dose mostly 51 µM), for the others: at the highest dose activity change, negative = inhibition, hits mostly inhibitors. shares compounds with nsP2pro inh
nsP2pro conf qHTS = CHIKV nsP2 protease inhibition, confirmatory qHTS; shares compounds with nsP2pro inh; CHIKV nsP2 protease enzymatic activity, qHTS; Potency, µM (top dose mostly 25.5 µM), for inactives: at the top dose activity change, negative = inhibition, most hits filed as inhibitors; 410 tested, 43% active; AID 1964105; note: nearly all actives have a fitted effect of over 75% in size
HCV NS3 4A cs = selectivity counter-screen for CHIKV nsP2 protease inhibitors: HCV NS3/4A; HCV NS3/4A protease biochemical counterscreen; 410 tested, 20% active; Potency, µM (titrated, usually from 50.9 µM), actives largely listed as inhibitors; AID 1964106; shares compounds with nsP2pro inh; note: nearly all actives have a fitted effect of over 55% in size
Starred values were filed as active, the others as inactive; i = inactive; ? = inconclusive; [ ] = another dose, or the depositor's remark. Shown is part of a subset that was picked to be rich in hits. Calls come from the whole dose curve. % is set by controls: 0 for no effect and ±100 for the full control effect; potency is the fitted concentration of half-maximal effect.

SMILES	nsP2pro inh	others
CN(C)c1cccc(-c2ncc(F)c(N3CCC(C(N)=O)CC3)n2)c1	?	nsP2 cell sec=49.7%;NSP2 full ctr=2.8%;Furin counterscr=-2.3%;nsP2 NS23 pep=3.7%;Papain cs=-7.5%;nsP2pro conf qHTS=14.2%;HCV NS3 4A cs=i
N=c1c2c(ncn1-c1ccccc1)Oc1ccc3ccccc3c1C2c1ccc2c(c1)CCO2 (centres undefined)	-15.3%
C=C1C(=O)OC2/C=C(/C)C3=CC(=O)C(C)(CC(OC(=O)/C(C)=C/COC(C)=O)C12)O3 (centres undefined)	-5.8%[10 µM]
Cc1ccc(S(=O)(=O)c2cnc(SCC(=O)Nc3ccc4c(c3)OCCO4)[nH]c2=O)cc1Cl	34.9%
CC(=O)OC[C@@]12C(=O)C[C@@H](C)[C@]3(C[C@@H](c4ccoc4)O[C@H]3OC(C)=O)[C@H]1CCC[C@]21CO1	12.0%[10 µM]
C=C(CO)C(=O)O[C@H]1C[C@@]23O[C@@H]2CC/C(=C/[C@H]2OC(=O)C(=C)[C@H]12)CO[C@H]3O	?	nsP2 cell sec=12.5%[33.5 µM];NSP2 full ctr=?;Furin counterscr=-0.9%[33.5 µM];nsP2 NS23 pep=?;Papain cs=-6.9%[33.5 µM];nsP2pro conf qHTS=-38.4%[16.7 µM];HCV NS3 4A cs=?
COC(=O)OCOc1c2n(ccc1=O)N([C@@H]1c3ccccc3SCc3c1ccc(F)c3F)[C@@H]1COCCN1C2=O	-6.4%
Cc1nc(-c2ccccc2Br)cc([C@H]2CN3CC[C@H]2C[C@@H]3CNC(=O)NC2CCCCC2)n1	5.01µM*	nsP2 cell sec=-3.0%;NSP2 full ctr=?;Furin counterscr=?;nsP2 NS23 pep=16.3µM*;Papain cs=-0.1%;nsP2pro conf qHTS=7.98µM*;HCV NS3 4A cs=13µM*
O=C1c2ccccc2NC(c2ccc(Br)o2)N1O (centres undefined)	1.0%
O=C(Nc1nc(-c2ccccc2)cs1)c1cccc(NS(=O)(=O)c2nccs2)c1	i
Cc1cc(N[S+](=O)([O-])c2cc3c(cc2Cl)NC(=O)CO3)ccc1Cl	-1.3%
C/C=C(\C)C(=O)O[C@H]1CC2C(=C1C)[C@H]1OC(=O)[C@](C)(O)[C@]1(O)[C@H](OC(=O)CCC)C[C@@]2(C)OC(C)=O (some centres undefined)	-2.1%[10 µM]
COc1cnc(-n2cnc(C)n2)c2[nH]cc(C(=O)C(=O)N3CCN(C(=O)c4ccccc4)CC3)c12	-12.6%
O=c1oc2c3c(ccc2c2ccccc12)OCN(Cc1ccccc1Cl)C3	1.12µM*	nsP2 cell sec=114.6%;NSP2 full ctr=-1.4%;Furin counterscr=-11.1%;nsP2 NS23 pep=11.6µM*;Papain cs=-3.8%;nsP2pro conf qHTS=4µM*;HCV NS3 4A cs=i
C=CCc1ccc(O)c(OC)c1	-20.4%
C[C@@H]1O[C@@H](O[C@@H]2/C=C/C=C/C=C\C=C\C[C@H](C)OC(=O)/C=C/[C@H]3O[C@@H]3C[C@H](O)C[C@]3(O)C[C@@H](O)[C@@H](C(=O)O)[C@H](C2)O3)[C@H](O)[C@H](N)[C@@H]1O	-5.8%[10 µM]
NS(=O)(=O)c1ccc(NC(=O)Nc2ccc(F)cc2)cc1	7.4%
CCOC(=O)c1ccccc1C(=O)OCC	3.8%
Cc1ccc(-c2cc(C(=O)Nc3ccc(-c4noc(=O)[nH]4)cc3)c3ccccc3n2)cc1C	i
c1csc(CNc2ncnc3ccc(-c4ccc5c(c4)OCO5)cc23)n1	1.2%
CC(NC(=O)CNC(=O)c1cccc(-c2ccc(C(F)(F)F)cc2)c1)c1ccc(F)cc1 (centres undefined)	2.6%
COc1ccnc(NC(=S)N2CCN(c3cccc(Cl)c3Cl)CC2)c1	-7.5%
C=C(C)C1CC[C@]2(C(=O)O)CC[C@]3(C(=O)O)[C@H](CCC4[C@@]5(C)CC[C@H](O)C(C)(C)C5CC[C@]43C)C12 (some centres undefined)	11.5%[10 µM]
CCOc1cc(S(=O)(=O)n2ccnc2C(C)C)ccc1Cl	8.91µM*	nsP2 cell sec=-1.7%;NSP2 full ctr=16.3µM*;Furin counterscr=-4.6%;nsP2 NS23 pep=?;Papain cs=-5.8%;nsP2pro conf qHTS=?;HCV NS3 4A cs=9.19µM*
Cc1ccc(CSc2ncc(Cl)c(C(=O)NCc3ccccc3)n2)cc1	23.7%
Clc1ccc(N2C[C@H]3CC[C@@H](C2)N3)nn1	4.95µM*	nsP2 cell sec=1.2%;NSP2 full ctr=4.11µM*;Furin counterscr=?;nsP2 NS23 pep=14.6µM*;Papain cs=?;nsP2pro conf qHTS=3.57µM*;HCV NS3 4A cs=i
COc1ccc(-c2oc3cc(O)cc(O)c3c(=O)c2O)cc1	8.1%
O=C(O)c1ccnc2cc(C(OCCCN3CCCCC3)c3ccccc3Cl)[nH]c12 (centres undefined)	17.8%

Bioassay records (PubChem BioAssay)
